Tested on: Vero E6 infected with SARS-CoV-2
Assay: inhibition of SARS-CoV-2 cytopathic effect; higher = more antiviral protection, active = above 15
Settings: 48 h

Measured: inhibition of SARS-CoV-2 cytopathic effect

Cc1cc(C)c(NC(=O)N(Cc2ccc3c(c2)Cc2ccccc2-3)C2CCCCCC2)c(C)c1
inactive: 1 nM 0.2% | 8.33 nM 0.24% | 100 nM 1.89% | 833.33 nM 3.17% | 10000 nM -1.02%

Cn1c(=O)c2c(ncn2C)n(C)c1=O [caffeine]
inactive: 1 nM -0.58% | 8.33 nM 1.54% | 100 nM -0.63% | 833.33 nM 2.87% | 10000 nM 3.35%

C[C@]12N[C@H](Cc3ccccc31)c1ccccc12 [dizocilpine-(-)]
inactive: 1 nM 1.97% | 8.33 nM 1.82% | 100 nM 1.33% | 833.33 nM 1.1% | 10000 nM -0.44%

Nc1nonc1/C(=N/O)Nc1ccc(F)c(Cl)c1
inactive: 1 nM 5.29% | 8.33 nM 3.44% | 100 nM 2.09% | 833.33 nM 0.57% | 10000 nM -2.02%

O=C(O)[C@H](O)[C@@H](O)[C@H](O[C@@H]1O[C@H](CO)[C@H](O)[C@H](O)[C@H]1O)[C@H](O)CO [maltobionic-acid]
inactive: 1 nM -0.69% | 8.33 nM -2.72% | 100 nM -1.55% | 833.33 nM -3.61% | 10000 nM -1.2%

O=c1oc2ccccc2c(O)c1Cc1c(O)c2ccccc2oc1=O [dicoumarol]
inactive: 1 nM 0.87% | 8.33 nM 0.88% | 100 nM -0.82% | 833.33 nM 1.35% | 10000 nM 3.32%

CN(C)CCCN1c2ccccc2Sc2ccc(C(F)(F)F)cc21 [triflupromazine]
inactive: 1 nM 1.3% | 8.33 nM -0.49% | 100 nM -1.51% | 833.33 nM 1.78% | 10000 nM 0.59%

CCCCCCCCCCCCCCCCCCO [octadecan-1-ol]
inactive: 1 nM -0.16% | 8.33 nM -0.19% | 100 nM -2.3% | 833.33 nM -2.63% | 10000 nM 2.04%

CN1CCN(C2=Cc3ccccc3Oc3ccc(Cl)cc32)CC1
inactive: 1 nM 1.06% | 8.33 nM 0.31% | 100 nM -0.45% | 833.33 nM -1.6% | 10000 nM -1.46%

Cc1cc(C(=O)Nc2nc3cccc(Cl)c3n2[C@@H]2CCCCN(C(=O)/C=C/CN(C)C)C2)ccn1
inactive: 1 nM 2.52% | 8.33 nM -0.94% | 100 nM 0.57% | 833.33 nM -8.44% | 10000 nM 10.4%

O[C@H]([C@H](O)[C@@H]1CO1)[C@H]1CO1 [dianhydrogalactitol]
inactive: 1 nM -0.61% | 8.33 nM -1.52% | 100 nM -3.41% | 833.33 nM 0.41% | 10000 nM 2.5%

C[C@H](NC[C@H](O)CP(=O)(O)Cc1ccccc1)c1ccc(Cl)c(Cl)c1
inactive: 1 nM 2.41% | 8.33 nM 3.89% | 100 nM 1.35% | 833.33 nM 1.79% | 10000 nM 4.47%

CC1(N)CCN(c2cnc(-c3cccc(Cl)c3Cl)c(N)n2)CC1
inactive: 1 nM -2.86% | 8.33 nM 2.23% | 100 nM 2.58% | 833.33 nM -1.51% | 10000 nM -9.83%

CC(C)[C@H](CO)Nc1nc(Nc2ccc(C(=O)O)c(Cl)c2)c2ncn(C(C)C)c2n1 [purvalanol-B]
inactive: 1 nM 11.3% | 8.33 nM 5.29% | 100 nM 0.04% | 833.33 nM 4.65% | 10000 nM -1.55%

Source: the supplement of paper PMC13380429
